# Screens deposited in PubChem by several laboratories.
# An excerpt weighted towards active compounds, which were near 1.4% of everything screened.
# APOBEC3A inh: human APOBEC3A DNA deaminase inhibition; P31941; recombinant A3A, FAM/TAMRA ssDNA deamination fluorescence; inhibition, % at 20 µM; 330,000 compounds, 0.41% hits;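 active = at least 40% inhibition at 20 µM here, with at most 30% in a related deaminase screen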;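 note: plate controls were A3A with DMSO for no effect and wells lacking A3A enzyme for full effect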
# APOBEC3G inh: inhibitors of human APOBEC3G DNA deaminase; recombinant A3G, ssDNA deamination FAM/TAMRA fluorescence; 330,000 compounds, 0.28% hits; AID 493012; Q9HC16; inhibition, % at 20 µM;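 active = inhibition of at least 40% at 20 µM, with no more than 30% in the related APOBEC3A deaminase screen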;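 note: plate controls were DMSO wells with A3G for no effect and wells lacking A3G enzyme for full effect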
# GRK2 inh: human GRK2 inhibition via aptamer displacement. P25098. bead flow cytometry, FAM-aptamer displacement from GRK2. inhibition of aptamer binding, % at 10 µM. 330,000 compounds, 0.59% hits. AID 488847;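 active = inhibition of aptamer binding above 40%, roughly 3 SD of noise, on plates passing a quality check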;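 note: median bead fluorescence of bound FAM aptamer so fluorescent compounds give negative values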
# Target sequence (P25098 whole entry, looked up): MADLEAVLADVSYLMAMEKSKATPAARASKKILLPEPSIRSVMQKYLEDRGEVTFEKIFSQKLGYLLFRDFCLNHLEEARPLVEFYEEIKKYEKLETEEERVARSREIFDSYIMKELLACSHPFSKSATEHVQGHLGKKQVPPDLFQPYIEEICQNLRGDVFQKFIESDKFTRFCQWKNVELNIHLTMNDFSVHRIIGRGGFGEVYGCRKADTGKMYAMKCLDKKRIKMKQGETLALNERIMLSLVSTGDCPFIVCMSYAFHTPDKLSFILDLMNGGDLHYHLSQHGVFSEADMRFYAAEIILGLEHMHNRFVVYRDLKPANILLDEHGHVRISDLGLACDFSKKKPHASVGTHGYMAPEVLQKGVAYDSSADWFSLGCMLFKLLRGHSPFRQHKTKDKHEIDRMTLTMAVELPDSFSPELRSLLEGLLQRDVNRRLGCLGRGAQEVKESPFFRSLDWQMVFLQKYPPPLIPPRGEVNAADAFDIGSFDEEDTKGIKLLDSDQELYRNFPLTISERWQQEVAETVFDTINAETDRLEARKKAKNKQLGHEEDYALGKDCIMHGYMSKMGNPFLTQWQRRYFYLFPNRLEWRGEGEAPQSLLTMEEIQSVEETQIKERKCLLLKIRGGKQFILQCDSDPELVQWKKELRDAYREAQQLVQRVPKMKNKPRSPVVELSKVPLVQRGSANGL
# VLA-4 inh: inhibition in a human VLA-4 binding assay; 330,000 compounds, 0.2% hits; AID 2557; VLA-4 expressing cells, ligand binding flow cytometry; inhibition, % (about 7 µM as worked out from the volumes in the protocol); P13612; in the data active = inhibition above about 50%
# VLA-4 allo CP: human VLA-4 allosteric modulation in cherry picked compounds | shares compounds with VLA-4 inh | U937 cells, HUTS-21 LIBS mAb binding, flow cytometry; LDV ligand present at threefold Kd | inhibition, % at 6.7 µM | 1,300 compounds, 2% hits | AID 2813; in the data active = inhibition above about 40%;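 note: 0% = ligand without compound and 100% = no ligand background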
# An asterisk follows results filed as active; · = no result shown.
SMILES,APOBEC3A inh,APOBEC3G inh,GRK2 inh,VLA-4 inh,VLA-4 allo CP
CC(C)Cc1nnc(NC(=O)CCC(=O)NCCc2ccc(Cl)cc2)s1,-4,-1,4,1,·
O=S(=O)(c1ccc2ccccc2c1)N1CCN(C(=S)Nc2ccc(F)cc2)CC1,-2,-2,3,2,·
CCOc1ccccc1NC(=O)NCc1ccccc1,-5,-6,0,50*,-6
Cc1ccc2cc(CN(CC3CCCO3)C(=S)NCc3ccco3)c(=O)[nH]c2c1C (stereo not drawn),-3,-1,0,-13,·
COc1ccccc1-c1cc(C(F)(F)F)nc(S(=O)(=O)CCCC(=O)N2CCCCC2C)n1 (stereo not drawn),2,-3,10,50*,14
COc1ccc(S(=O)(=O)Nc2ncccn2)cc1,-6,-6,0,6,3
CCN(C[C@H]1N[C@@](Cc2ccccc2)(C(=O)OC)[C@H]2C(=O)N(Cc3ccccc3)C(=O)[C@@H]12)C(C)=O,2,1,7,8,3
COCCCN(C(=O)CCOc1ccc(C)cc1)c1c(N)n(Cc2ccccc2)c(=O)[nH]c1=O,1,-9,7,50*,4
Cc1ccc2nc(-c3ccc(NC(=S)NC4CC(C)(C)NC(C)(C)C4)cc3)sc2c1,-2,-10,0,54*,31
CCC(C)c1ccc(NC(=O)N2CCN(C(=O)C3CCCO3)CC2)cc1 (stereo not drawn),-2,-3,0,16,·
Cc1cc(C)c(S(=O)(=O)c2ccc(F)cc2C)c(Cl)n1,-4,-7,1,44,-14
Cc1cccc(N(C)S(=O)(=O)c2ccc3c(c2)C(C)(C)C(=O)N3C)c1,7,0,0,-16,-2
O=C(c1cccc(S(=O)(=O)N2CCOCC2)c1)N1CCN(S(=O)(=O)c2cccc([N+](=O)[O-])c2)CC1,-3,-5,·,·,·
O=C(CC1SC(N2CCOCC2)=NC1=O)Nc1cccc(C(F)(F)F)c1 (stereo not drawn),3,-2,2,-2,·
CC(C)C[C@H]1CN=C(Nc2ccccc2)N1CCC1CCCCC1,2,5,0,12,·
Cc1cccc(C)c1OCC(=O)Nc1ncn[nH]1,-1,-2,2,52*,-8
O=C(O)C[C@H]1c2cc(C(F)(F)F)ccc2S(=O)(=O)N1C1CCCC1,-4,-10,4,8,·
O=S(=O)(Nc1ncccn1)c1ccc(F)cc1,1,-1,3,5,4
CC1(C)CC(N2CCN(Cc3ccccc3)CC2)=CC(=[N+]2CCCCC2)C1,32,15,1,4,·
CCCC(=O)Nc1nnc(S(=O)(=O)N2CCCCCC2)s1,-3,-7,0,-4,·
COc1ccc(-c2sc3cc4c(cc3c2-c2ccc(OCCN3CCOCC3)cc2)OCO4)cc1,-6,-9,0,26,15
COc1cccc(N(C(=O)CS(=O)CC(=O)Nc2ccc(F)cc2)C(C(=O)NC2CCCCC2)c2cccs2)c1 (stereo not drawn),0,-7,0,43,5
N#CC1(NC(=O)COc2cc(F)ccc2[N+](=O)[O-])CCCCC1,-1,-5,9,8,·
O=C(NC1CCCC1)C(c1ccncc1)N(Cc1ccccc1)C(=O)Cc1cccs1 (stereo not drawn),-5,-2,1,1,·
CCN(C(=O)CSc1nc(-c2ccccc2)c(-c2ccccc2)[nH]1)C1CCS(=O)(=O)C1 (stereo not drawn),9,-2,0,95*,0
SMILES,APOBEC3A inh,APOBEC3G inh,GRK2 inh,VLA-4 inh,VLA-4 allo CP
O=C1CC(c2ccco2)CC(O)=C1C=NCC1CCNCC1 (stereo not drawn),5,3,0,92*,1
Cc1ccc(C(=O)N2CCN(c3ccccc3F)CC2)cc1NC1=NC2CS(=O)(=O)CC2S1 (stereo not drawn),-5,-6,2,13,·
COc1cccc(C(=O)OCC(=O)NCCC2=CCCCC2)c1,-1,-6,2,4,-1
COc1ccc(N(CC(=O)N2CCc3ccccc32)S(=O)(=O)c2c(C)nn(C)c2C)cc1,2,3,2,16,-1
COc1cccc2sc(Nc3nc(-c4cc5ccccc5oc4=O)cs3)nc12,·,·,0,-5,·
Cc1cc(N2CCOCC2)ccc1/C=C1\NC(=O)N(CC(=O)Nc2ccc(F)cc2)C1=O,3,0,1,3,·
COc1cc(C(C(=O)NC2CCCCC2)N(C(=O)Cc2c[nH]c3ccccc23)c2ccccc2C)cc(OC)c1OC (stereo not drawn),-4,-10,0,22,·
COc1ccc(-c2nc3scc(-c4ccc(OC)c(OC)c4)c3c(=O)o2)cc1,3,9,3,84*,7
COc1ccc2nc(C)cc(SCC(NC(C)=O)C(=O)OC(C)C)c2c1 (stereo not drawn),0,-5,0,12,·
O=[N+]([O-])c1ccc(NNC(=S)Nc2ccc(F)cc2)cc1,-3,0,2,-20,·
O=C(O)C1Nc2ccc(OC(F)(F)F)cc2C2C=CCC12 (stereo not drawn),93,74,29,-8,·
CC(C)(C)NCC(O)CON=C1c2ccccc2-c2ccccc21 (stereo not drawn),10,3,0,55*,-8
Nc1c(C(=O)Nc2cccc(F)c2)nnn1-c1ccc2c(c1)OCCO2,-2,-8,2,9,·
COc1cc(OC)c(C(=O)OC(C)C(=O)Nc2cccc(C(F)(F)F)c2)cc1OC (stereo not drawn),4,-1,0,-15,10
CC(C)[C@H](NC(=O)N1c2ccccc2NC(=O)[C@@H]1C(C)C)C(=O)N[C@@H](Cc1ccccc1)C(=O)O,-3,-2,0,64*,10
Cc1cc(C(=O)CSc2nnc(N)s2)c(C)n1CCc1ccc(Cl)cc1,-2,-6,0,29,·
CCOC(=O)CSc1nc2c(sc(=S)n2-c2ccccc2OC)c(=O)n1-c1ccccc1OC,0,-5,1,-2,·
Cc1ccc(-c2c(C)n([O-])c3c([n+]2=O)CCC3)o1,-17,-6,2,9,·
COc1ccc(C2CC(c3ccccc3)=NN2C(=O)COC(=O)C2(C)CC2(Cl)Cl)cc1 (stereo not drawn),1,-4,0,19,·
CCCCCCNC1=NCCS1,0,-6,3,53*,-2
O=C(c1cc2ccccc2oc1=O)N1CCN(c2ccc(N3CCOCC3)nn2)CC1,0,4,6,-24,·
O=C(CCC(=O)Nc1ccc(F)cc1)N/N=C/c1ccncc1,-2,1,1,56*,0
CCN(CC)S(=O)(=O)c1ccc(NC(=O)Cn2c(=O)oc3ccccc32)cc1,-1,-7,3,7,4
CC12CCC3c4ccc(O)cc4CCC3C1CCC2=O (stereo not drawn),0,-5,6,55*,12
Cc1ccc(C)c(C(=O)NC(C)c2ccc(-n3ccnc3)cc2)c1 (stereo not drawn),2,5,0,-11,·
O=C1N/C(=N\N=C\c2cccs2)SC1Cc1ccc(Cl)cc1 (stereo not drawn),-4,-9,3,-15,·
CCOc1cc(/C=N/NC(=O)c2ccc(CN3CCOCC3)cc2)ccc1OCc1ccccc1,-2,-2,2,2,·
Cn1c(Sc2nc3ccccc3n2C)nc2ccccc21,-2,-7,0,68*,6
CCN/N=C(\Cc1nc2ccccc2[nH]1)c1ccccc1,4,0,0,-38,·
CN(C)CCC(=O)c1ccc(F)cc1,1,-5,0,0,·
